The whole screen tested about 420,000 compounds, of which about 50,000 (12%) were called active. Roughly 26% stayed inconclusive and do not appear here. The call rests on the fitted dose curve; in most records, active means well fitted inhibition curve with a large enough effect; inconclusive means small, poorly fitted or top-dose-only effect; inactive means flat fitted curve, though single readings scatter. Shown is part of a subset that was picked to be rich in actives. Where a call stands in place of a potency, no number is given.
Test: qHTS for Inhibitors of human tyrosyl-DNA phosphodiesterase 1 (TDP1): qHTS in cells in presence of CPT; further: nearly all actives have a fitted effect of over 55% in size
Settings: chicken DT40 Tdp1-/-;hTDP1 cells + 20 nM CPT, ATP luminescence, 48 h; series mostly up to 46.2 µM
Outline: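 Chicken DT40 Tdp1-/- cells complemented with human TDP1, 400 cells/well, exposed to compounds plus 20 nM camptothecin for at least 48 h at 37 C; viability read as ATP content by CellTiter-Glo luminescence.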
Potency means the concentration at half of the fitted maximal effect.

Structure (SMILES)	Potency
O=c1[nH]c(N2CCOCC2)nc2ccccc12	inactive
COCCNC(=O)c1ccc2c(c1)N=C(C)c1cc(C)ccc1S2	0.517 µM (active)
CCOC(=O)c1ccccc1NC(=O)c1c(N)n(C)c(=O)[nH]c1=O	inactive
O=C(NCc1ccc2c(c1)OCO2)c1ccc(Cl)s1	inactive
CC(=O)c1cc(C#N)c(N2CCCCC2)nc1C	inactive
Cc1cccc(-n2ncc(C(=O)N3CCc4ccccc4C3)c2C2CCN(C(=O)OC(C)(C)C)CC2)c1	inactive
O=c1o[nH]c(-c2ccccc2)c1N=Nc1c(F)cccc1Cl	inactive
CCOc1ccc(C(=O)Nc2ccc3nc4c(c(Nc5ccccc5OC)c3c2)CCCC4)cc1	4.11 µM (active)
Cc1ccc(CNC(=O)c2ccc(CS(=O)Cc3cccc(Cl)c3)o2)cc1 (centres undefined)	inactive
COc1ccc2c(c1)O/C(=C\c1ccccc1O)C2=O	inactive
CC[C@H](C)[C@@H](C(=O)N1CCNCC1)n1cc([C@@H](N)Cc2ccc(O)cc2)nn1	inactive
Cc1c(Cl)cccc1NC(=S)NCc1ccc2c(c1)OCO2	inactive
Cn1c(=O)c2sccc2n2c(CCC(=O)NCc3ccccc3Cl)nnc12	inactive
CCN1CCN(C(=O)C2CCN(S(=O)(=O)c3cc(Cl)ccc3Cl)CC2)CC1	inactive
COc1ccccc1CNC(=O)C(=O)NCC(c1ccco1)S(=O)(=O)c1ccc(F)cc1 (centres undefined)	20.6 µM (active)
COc1ccc(NC(=O)CN(C)C(=O)Cc2coc3cc(C)c(C)cc23)cc1	inactive
NC(=O)C1CCN(C(=O)COc2ccc3c4c(c(=O)oc3c2)CCC4)CC1	inactive
CC(C)(C)c1ccc(C(=O)C[N+]2(C)CCCc3ccccc32)cc1 (centres undefined)	3.55 µM (active)
CC1(C(=O)NS(=O)(=O)c2ccccc2)CCN1C(=O)C/C=C/c1ccccc1 (centres undefined)	inactive
CN1CCN(NC(=O)Nc2ccc(Br)cc2)CC1	inactive
O=C(CCc1nc2ccccc2c(=O)[nH]1)OCC(=O)c1cccc(Cl)c1	inactive
CC1CCN(CC(O)COc2ccc(C(=O)c3ccccc3)cc2)CC1 (centres undefined)	inactive

Structure (SMILES)	Potency
O=C(Nc1nnc(C2CC2)s1)C1=NN(C2CCS(=O)(=O)C2)C(=O)CC1 (centres undefined)	inactive
CC(C)(C)c1cc(C(=O)N/N=C/c2ccc([N+](=O)[O-])s2)n[nH]1	9.2 µM (active)
NS(=O)(=O)c1ccc(CCNC(=O)CNC(=O)Cc2ccccc2)cc1	inactive
CCN1/C(=C/C(=S)Nc2ccccc2)Sc2ccccc21	inactive
CC(=O)NCC(=O)N1CCC(n2nccc2NC(=O)CCCc2ccccc2)CC1	inactive
Cn1cccc1-c1nc2ccccc2n1C	inactive
Cc1ccccc1NC(=S)Nc1cccc([N+](=O)[O-])c1	inactive
CCNc1c(NS(=O)(=O)c2ccc(C3CCCCC3)cc2)c(=O)oc2ccccc12	18.4 µM (active)
O=C(O)CCCCOn1ccnc1	inactive
COc1ccc(OC)c(/C=C/C(=O)OCC(=O)Nc2ccc3c(c2)OCCO3)c1	20.6 µM (active)
CCCCn1c(N)c(N(CCOC)C(=O)COc2c(C)cccc2C)c(=O)[nH]c1=O	inactive
O=S(=O)(c1ccc(Br)cc1)c1nc(-c2ccccc2)oc1N1CCOCC1	inactive
COc1ccc(OCC(=O)Nc2ccc(NC(=O)c3ccco3)c(C)c2)cc1	inactive
Cc1oc2ccc(O)c(CN3CCOCC3)c2c1C(=O)Nc1cccc(Cl)c1C	11.6 µM (active)
CC(C)C(c1nnnn1C1CCCCC1)N1CCN(C(=O)c2ccco2)CC1 (centres undefined)	inactive
COc1ccc(NS(=O)(=O)c2cc3c(cc2C)N(C(C)=O)CCO3)cc1	inactive
COc1ccc(C(=O)OCC(=O)NCC2CCCCC2)cc1S(=O)(=O)N1CCCc2ccccc21	inactive
O=C(C[C@H]1C(=O)N(c2ccc(F)c(F)c2)C[C@@H]1Cc1ccccc1)Nc1ccccc1	11.2 µM (active)
CCOC(=O)c1cc2n(c1N)-c1ccccc1C2=O	inactive
O=C(Nc1cccc(Cl)c1)Nc1ccccc1NS(=O)(=O)c1cccs1	inactive
COCCNc1ccc(-c2n[nH]c(=O)c3ccccc23)cc1[N+](=O)[O-]	14.6 µM (active)
CCC(CC)C(=O)Nc1c2c(nn1-c1ccc(C)cc1)CS(=O)(=O)C2	inactive

Structure (SMILES)	Potency
CCOC(=O)N1CCN(Cc2nc(N)nc(Nc3ccc(C)cc3)n2)CC1	inactive
O=C(COc1ccc2c(C(F)(F)F)cc(=O)oc2c1)Nc1ccc2c(c1)OCCO2	inactive
O=C(Nc1ccc(S(=O)(=O)N2CCCCC2)cc1)C1CC(=O)N(c2ccc(F)cc2)C1 (centres undefined)	inactive
CCCc1[nH]nc2c1C(c1ccc(Br)s1)C(C#N)=C(N)O2 (centres undefined)	6.51 µM (active)
COc1cccc(-c2nc(S(=O)(=O)c3ccc(C)cc3)c(NCc3ccccc3)o2)c1	16.4 µM (active)
O=C(NCc1ccncc1)C1CCN(C(=O)c2cccc(Cl)c2)CC1	inactive
c1csc(-c2nnc(COc3ncnc4sccc34)o2)c1	inactive
COc1ccc(CCNc2nc(-c3ccc(Cl)cc3)cc(C(F)(F)F)n2)cc1OC	23.1 µM (active)
O=C(Cn1cnc2ccccc2c1=O)NNC(=O)c1ccccc1F	inactive
O=C(Nc1ccncc1)c1ccc([N+](=O)[O-])cc1Cl	inactive
COC(=O)c1ccc(CSc2nncn2N)cc1	inactive
CN(Cc1nc(-c2cnccn2)no1)Cc1n[nH]c2c1CCCCC2	inactive
Cc1ccc(S(=O)(=O)N2CCN(C)CC2)cc1C(=O)NC1CCCCC1	inactive
Cc1cc(C)cc(NC(=O)Cc2csc(C)n2)c1	inactive
O=C(CN1C(=O)NC2(CCCCCC2)C1=O)NCc1ccc(F)cc1	inactive
Cc1ccsc1C(=O)N[C@@H](C)c1nnc2ccccn12	inactive
CN1CCN(c2ccc(CNS(=O)(=O)c3cccc(F)c3)cc2)CC1	inactive
COc1cc(OC)c(NC(=O)c2c3c(nn2C)-c2ccccc2SC3)cc1Cl	inactive
COC(=O)c1ccccc1NC(=O)c1ccc(COc2ccccc2Cl)o1	inactive
COC(=O)c1sc2[nH]c(=S)n(N)c(=O)c2c1C	inactive

Source: PubChem BioAssay AID686979 (National Center for Advancing Translational Sciences (NCATS), 2013)
